In PubChem BioAssay (EPA / NIEHS):
Values joined by “and” are separate entries in the source; they are usually repeats but may differ in a detail not shown here. Identical values can stand only once. More than one record can exist for a structure, and the calls need not agree. Active and inactive are the calls of the source. The calls were made as follows: active = hit-call score of the fitted dose curve at least 0.9, where 1 is the maximum; inactive = score below 0.9.

Each compound was assayed on Collagen IV, COL4A1 (gene 1282) (assay: BSK_MyoF_CollagenIV: BioMAP Diversity Plus: MyoF Assay for Collagen IV Biomarker Activity (AID 2284247)). Details: primary human lung fibroblasts.
Experimental: BSK_MyoF is a cell-based, multiplexed-readout assay that uses lung fibroblasts, […], with measurements taken at 24 hours after chemical dosing in a microplate: 96-well plate.BSK_MyoF_CollagenIV is an assay component measured in the BSK_MyoF assay. It measures Collagen IV antibody related to regulation of gene expression using ELISA technology.Data from the assay component BSK_MyoF_CollagenIV was analyzed at the endpoint, BSK_MyoF_CollagenIV, in the positive analysis fitting direction relative to DMSO as the negative control and baseline of activity. Using a type of binding reporter, gain or loss-of-signal activity can be used to understand protein changes. To generalize the intended target to other relatable targets, this assay endpoint is annotated to the 'cell adhesion molecules' intended target family, where the subfamily is 'collagen'.
The levels of cell surface (or secreted, indicated by the prefix "s") biomarker endpoints were measured by ELISA. Overt cytotoxicity to cells in confluent adherent cultures (all systems other than the BT system) was assessed by measuring total protein levels using sulforhodamine B (SRB) staining in parallel cultures at the time of biomarker measurements, indicated as SRB endpoints. For proliferation assays for adherent cell types, individual cell types are cultured at sub-confluence and relative cell numbers quantified by SRB staining at time points optimized for each system (48 h: 3C and CASM3C systems; 72 h: BT and HDF3CGF systems; 96 h: SAg system). SRB was performed by staining cells with 0.1% SRB after fixation with 10% TCA and reading wells at 560 nm.Viability and proliferation of PBMC (T cells) was quantified by Alamar Blue reduction for the SAg and BT systems. For PBMC viability (referred to as PBMC Cytotoxicity within the assay endpoint names), cells were plated (75,000/well in a 96-well plate) and then chemical samples added for 1 h before addition of activators, SEB and TSST-1 (20 ng/mL final concentration each). Cells were incubated for 90 h. Then, Alamar Blue (20 uL/well) (Invitrogen, Cat DAL1100) was added for 6 h, and the plates were read with a fluorescence microplate reader at 546/580 nm (excitation/emission). For PBMC proliferation, cells were plated and activated as above but incubated for only 16 h prior to addition of Alamar Blue. Plates were read after 6 h.

**Q.** CCCCCCCCCC(=O)OCC was tested. Which outcome did it give?
**A.** inactive

**Q.** With NC(=O)c1c(Cl)cccc1Cl as the compound, how does the outcome read?
**A.** inactive

**Q.** Which outcome does the source give for CC(C)(C)c1cccc(O)c1 here?
**A.** inactive

**Q.** For CC(=O)OC(C)(C)C1CC=C(C)CC1 (stereo unspecified), which outcome is on record?
**A.** inactive

**Q.** How did the AC50 turn out when O=S1(=O)CC(Cl)(Cl)C(Cl)(Cl)C1 was run?
**A.** 1.85 µM (active)

**Q.** How did the outcome turn out when C=C(F)C(=O)OC(C(F)(F)F)C(F)(F)F was run?
**A.** inactive

**Q.** With CCCCCCCC1CCCC1=O (stereo unspecified) as the compound, how does the outcome read?
**A.** inactive

**Q.** With c1ccc2c(c1)-c1ccc3ccc4cccc5cc-2c1c3c45 as the compound, how does the AC50 read?
**A.** 0.0918 µM (active)

**Q.** For O=C1OC2(c3ccc(O)cc3Oc3cc(O)ccc32)c2ccccc21, which outcome is on record?
**A.** inactive

**Q.** With C=C(C)C(=O)OCCC(F)(F)C(F)(F)C(F)(F)C(F)(F)C(F)(F)C(F)(F)C(F)(F)C(F)(F)F as the compound, how does the outcome read?
**A.** inactive

**Q.** CC(C)Cc1ccc(C(C)C(=O)O)cc1 (stereo unspecified) was tested. Which outcome did it give?
**A.** inactive

**Q.** CCC(=O)OCC=Cc1ccccc1 was tested. Which outcome did it give?
**A.** inactive

**Q.** What does the source list for OCC(F)(OC(F)(F)C(F)(OC(F)(F)C(F)(F)C(F)(F)F)C(F)(F)F)C(F)(F)F (stereo unspecified)?
**A.** AC50: 3.9 µM (active); outcome: inactive

**Q.** How did the AC50 turn out when C=C1CC/C=C(\C)CC[C@@H]2[C@@H]1CC2(C)C was run?
**A.** 23.8 µM (active)

**Q.** How did the outcome turn out when CC(=O)OCC=C(C)CCC=C(C)CCC=C(C)C was run?
**A.** inactive

**Q.** With Nc1ccc(N)c([N+](=O)[O-])c1 as the compound, how does the outcome read?
**A.** inactive

**Q.** Which outcome does the source give for CCCCCCCCCCCCS here?
**A.** inactive

**Q.** With O=C(O)C(F)(F)C(F)(F)C(F)(F)C(F)(F)C(F)(F)C(F)(F)C(F)(F)C(F)F as the compound, how does the outcome read?
**A.** inactive

**Q.** With CCOC(=O)CCCCCCCCC(=O)OCC as the compound, how does the outcome read?
**A.** inactive

**Q.** Which outcome does the source give for OCCN1CCOCC1 here?
**A.** inactive

**Q.** How did the outcome turn out when C=CC(=O)OCC(CO)(COC(=O)C=C)COC(=O)C=C was run?
**A.** inactive

**Q.** With CC1(C)[C@H](C=C(Cl)Cl)[C@H]1C(=O)OCc1cccc(Oc2ccccc2)c1 as the compound, how does the outcome read?
**A.** inactive

**Q.** Which AC50 does the source give for O=C(O)C(F)(F)OC(F)(F)C(F)(F)OC(F)(F)C(F)(F)C(F)(F)C(F)(F)F here?
**A.** 43.5 µM (active) and 38.4 µM (active)

**Q.** Which outcome does the source give for O=S(=O)(O)C(F)(F)C(F)(F)OC(F)(F)C(F)(F)F here?
**A.** inactive

**Q.** For CC(=O)CCC=C(C)CCC=C(C)C, which outcome is on record?
**A.** inactive

**Q.** With CC=CC(=O)C1=C(C)C=CCC1(C)C as the compound, how does the outcome read?
**A.** inactive

**Q.** With CCOC(=O)C=Cc1ccccc1 as the compound, how does the outcome read?
**A.** inactive

**Q.** c1ccc(Sc2ccccc2)cc1 was tested. Which AC50 did it give?
**A.** 32.6 µM (active)

**Q.** For CC1=CC(C)C(C=O)C(C)C1 (stereo unspecified) (tested in a mixture with another compound), which outcome is on record?
**A.** inactive

**Q.** With COc1ccccc1NC(=O)CC(C)=O as the compound, how does the outcome read?
**A.** inactive
